High-throughput results deposited in PubChem BioAssay by National Center for Advancing Translational Sciences (NCATS).
HT1080 IDH1KD tx = HT-1080 IDH1 knockdown cell toxicity (counter line); 360,000 compounds, 2% hits; Potency, µM (series often up to 46.1 µM), hits mostly cytotoxic; HT-1080 IDH1 knockdown viability, ATP luminescence, 48 h
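CellTiter-Glo luminescence after 48 h compound exposure at 37 degrees C of IDH1-knockdown HT-1080 cells in 5% FBS RPMI. %Activity scaled between DMSO wells and cell-free media wells, with curves fitted and assigned curve classes.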
KB-3-1 cytotox = kills parental KB-3-1 adenocarcinoma cells | Potency, µM (doses to about 46.1 µM), usual class: cytotoxic | 400,000 compounds, 1.4% hits | AID 1347075 | KB-3-1 viability, CellTiter-Glo ATP luminescence, 72 h; note: nearly all actives have a fitted effect of over 60% in size
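72 h, 37 °C compound treatment of KB-3-1 parental cells; CellTiter-Glo added, 10 min, luminescence read. Data corrected against DMSO-only plates and normalized before curve fitting.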
HT1080-NT tox = kills 2HG-producing HT-1080-NT fibrosarcoma cells; Potency, µM (highest dose often 46.1 µM), hits mostly cytotoxic; 360,000 compounds, 1.6% hits; HT-1080-NT fibrosarcoma viability, CellTiter-Glo ATP luminescence, 48 h;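 note: NT is the 2HG producing partner of a matched IDH1 knockdown line; nearly all actives have a fitted effect of over 55% in size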
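Read-out is CellTiter-Glo luminescence after 10 minutes at room temperature, following 48 hours' compound treatment of HT-1080-NT cells (750 cells/well, RPMI, 5% FBS, 37 degrees C).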
TDP1 cell CPT = DT40-hTDP1 cell growth loss with CPT. chicken DT40 Tdp1-/-;hTDP1 cells + 20 nM CPT, ATP luminescence, 48 h. Potency, µM (series often up to 46.2 µM), actives largely listed as inhibitors. 420,000 compounds, 12% hits; note: nearly all actives have a fitted effect of over 55% in size
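Chicken DT40 Tdp1-/- cells stably complemented with human TDP1 were seeded at 400 cells/well in medium containing 20 nM camptothecin, exposed to pin-transferred compounds, and grown at 37 °C for at least 48 hr. Viability was read as ATP luminescence.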
KB-V1 MDR tox = kills drug-selected multidrug resistant KB-V1 cells | AID 1347076 | Potency, µM (doses to about 46.1 µM), actives largely listed as cytotoxic | KB-V1 MDR cells viability, CellTiter-Glo, 72 h | 400,000 compounds, 3.4% hits; note: nearly all actives have a fitted effect of over 60% in size
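In this primary screen, KB-V1 cells overexpressing P-gp are incubated with library compounds (lowest to highest concentration) for 72 h at 37 degrees C before a luminescent ATP viability read.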
DT40 TDP1 no CPT = qHTS for Inhibitors of human tyrosyl-DNA phosphodiesterase 1 (TDP1): qHTS in cells in absence of CPT. Potency, µM (titrated, usually from 46.2 µM), most hits filed as inhibitors. DT40 Tdp1-/- hTDP1 cells, no CPT, ATP luminescence, 48 h. 420,000 compounds, 15% hits; note: nearly all actives have a fitted effect of over 55% in size
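Compound effects on proliferation are scored in DT40 Tdp1-/-;hTDP1 cells in the absence of CPT. ATP levels (CellTiter-Glo luminescence) are recorded after a ≥48 hr, 37 °C incubation.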
Hits are given with their value. Sampled rows, rich in hits. Any-hit rate of the full collection: about 19%. Calls come from the whole dose curve; as a rule, active = well fitted curve in the direction sought with a large enough effect; inconclusive = small, poorly fitted or top-dose-only effect, or another doubt; inactive = no such curve, though single readings can be large; an effect the other way counts as inactive or inconclusive.

For COC(=O)c1cccc(S(=O)(=O)N2CCC(n3nnc4cc(F)ccc43)CC2)c1 the results were HT1080 IDH1KD tx inactive, KB-3-1 cytotox inactive, HT1080-NT tox inactive, TDP1 cell CPT inactive, KB-V1 MDR tox 16µM and DT40 TDP1 no CPT inactive.
Screening CCC(C(=O)NC(C)(C)C)N(Cc1ccc(OC)cc1)C(=O)c1snc(C(N)=O)c1N (configuration not stated) returned HT1080 IDH1KD tx inactive, KB-3-1 cytotox inactive, HT1080-NT tox inactive, TDP1 cell CPT inactive, KB-V1 MDR tox inactive and DT40 TDP1 no CPT inconclusive.
`Cc1cccc(C)c1NC(=O)CNC(=O)c1ccc(COc2ccccc2)cc1` gave HT1080 IDH1KD tx inconclusive, KB-3-1 cytotox inactive, HT1080-NT tox inactive, TDP1 cell CPT inactive, KB-V1 MDR tox inactive and DT40 TDP1 no CPT inactive.
`Cc1[nH][nH]c(=O)c1/C=N/N1CCOCC1` gave HT1080 IDH1KD tx inactive, KB-3-1 cytotox inactive, HT1080-NT tox inactive, TDP1 cell CPT inactive, KB-V1 MDR tox inactive and DT40 TDP1 no CPT inactive.
`COC(=O)c1ccc(C2c3c(-c4ccccc4O)n[nH]c3C(=O)N2Cc2cccnc2)cc1` (configuration not stated) gave KB-3-1 cytotox inactive, TDP1 cell CPT inconclusive, KB-V1 MDR tox inconclusive and DT40 TDP1 no CPT inconclusive.
`COc1ccc(-c2cc(C(=O)OCC(=O)Nc3ccc4c(c3)OCO4)c3ccccc3n2)cc1` gave HT1080 IDH1KD tx inactive, KB-3-1 cytotox inactive, HT1080-NT tox inactive, TDP1 cell CPT inconclusive, KB-V1 MDR tox inactive and DT40 TDP1 no CPT 20.6µM.
For COc1ccc(/C=C2\SC(=O)N(CCNC(=O)C3=COCCO3)C2=O)cc1 the results were HT1080 IDH1KD tx 7.31µM, KB-3-1 cytotox 2.91µM, HT1080-NT tox 7.31µM, TDP1 cell CPT 1.3µM, KB-V1 MDR tox 2.59µM and DT40 TDP1 no CPT 1.3µM.
Screening CCn1c(CN2CCC(C)CC2)nc2cc(S(=O)(=O)N3CCCCC3)ccc21 returned HT1080 IDH1KD tx inactive, KB-3-1 cytotox inactive, HT1080-NT tox inactive, TDP1 cell CPT inconclusive, KB-V1 MDR tox inconclusive and DT40 TDP1 no CPT 13µM.
For O=C1CC(=C(c2ccccc2)c2ccccc2)C(=O)N1CCCCN1CCN(c2cccc(Cl)c2)CC1 the results were HT1080 IDH1KD tx inconclusive, KB-3-1 cytotox inactive, HT1080-NT tox inconclusive, TDP1 cell CPT 14.6µM, KB-V1 MDR tox inconclusive and DT40 TDP1 no CPT 18.4µM.
CCOC(=O)C1(CCOc2ccccc2)CCN(Cc2nccn2CC)CC1 was read as HT1080 IDH1KD tx inactive, KB-3-1 cytotox inactive, HT1080-NT tox inactive, TDP1 cell CPT inconclusive, KB-V1 MDR tox inactive and DT40 TDP1 no CPT inconclusive.
For COc1ccc(CCNC(=O)C2(c3cccs3)CCOCC2)cc1OC the results were KB-3-1 cytotox inactive, TDP1 cell CPT inactive, KB-V1 MDR tox inactive and DT40 TDP1 no CPT inactive.
Screening COc1ccc(C(C(=O)Nc2ccc(C(C)C)cc2)N(C)C(=O)Cc2cccs2)cc1 (configuration not stated) returned KB-3-1 cytotox inactive, TDP1 cell CPT inconclusive, KB-V1 MDR tox inactive and DT40 TDP1 no CPT inconclusive.
Screening O=C(Nc1cccc(F)c1)Nc1nnc([C@@H]2O[C@H](CO)[C@@H](O)[C@H]2O)s1 returned HT1080 IDH1KD tx inactive, KB-3-1 cytotox inactive, HT1080-NT tox inactive, TDP1 cell CPT inactive, KB-V1 MDR tox inactive and DT40 TDP1 no CPT inactive.
`Cc1ccc(CNC(=O)c2ccc(S(=O)(=O)Nc3c(C)n(C)n(-c4ccccc4)c3=O)cc2)cc1` gave HT1080 IDH1KD tx inactive, KB-3-1 cytotox inactive, HT1080-NT tox inactive, TDP1 cell CPT inconclusive, KB-V1 MDR tox inactive and DT40 TDP1 no CPT 20.6µM.
For CCOC(=O)CSC1=C(C#N)C(c2ccc(C)s2)CC(=O)N1 (configuration not stated) the results were HT1080 IDH1KD tx 1.8µM, KB-3-1 cytotox 5.2µM, HT1080-NT tox 0.71µM, TDP1 cell CPT 5.2µM, KB-V1 MDR tox 1.8µM and DT40 TDP1 no CPT 3.3µM.
CC(NC(=O)/C=C/c1cnc2ccccc2n1)C12CC3CC(CC(C3)C1)C2 (configuration not stated) was read as HT1080 IDH1KD tx inactive, KB-3-1 cytotox inactive, HT1080-NT tox inactive, TDP1 cell CPT inconclusive, KB-V1 MDR tox inconclusive and DT40 TDP1 no CPT 18µM.
